Inhibition data for 95 compounds are collected here from PubChem BioAssay AID1566 (Sanford-Burnham Center for Chemical Genomics, 2009).

Out of some 290,000 compounds screened, about 1,800 (0.62%) were called active. Only a selection was taken, and actives are over-represented in it overall. Values without a mark were called inactive. Cut-off read from the data, not from the text of the source: active = inhibition above about 50%; inactive = the rest.

The nature of the assay: NOD2 signaling inhibitors, cell-based, luminescence, uHTS, HEK293 (AID 1566). The following applies: HEK293 NOD2/NF-kB luciferase reporter, at 4 µM, stronger effect = higher value. Background: In a reporter assay the amount or activity of a reporter protein is the signal.
As to `Oc1ccc(Br)cc1CNc1nccs1`, the inhibition is -5.1%.

Turning to `CCCN(CCC)CC(O)COc1ccc2c(c1)OCO2` (stereo not given), the inhibition was 4.6%.

On to `Cc1ccc(C(=O)Nc2cccc(C(F)(F)F)c2)cc1Nc1cnccn1`, for which the inhibition was 14%.

For the compound `CC(=O)c1ccc(S(=O)(=O)N(C)C(C)CCc2ccco2)cc1` (stereo not given), the inhibition is 54.3% (active).

`Cn1ccnc1C(=O)c1ccc(S(=O)(=O)N2CCCC2)cc1`: the inhibition was 14.8%.

`COc1cc(/C=C2\C(=N)N3N=C(S(C)(=O)=O)SC3=NC2=O)cc(OC)c1OCCOc1cccc(C)c1`: the inhibition is 25.9%.

Turning to `Cc1ccc(NC(=O)Nc2ccc3c(c2)CCC3)cc1C`, the inhibition was -15.3%.

Regarding `O=C(CNc1ccc(F)cc1)N/N=C/c1c(O)ccc2ccccc12`, the inhibition was 53.5% (active).

Consider `Cc1cc(-n2c(C)cc(C(=O)CSc3ncnc4ccccc34)c2C)no1`, for which the inhibition is 52.3% (active).

On to `Cc1ccc(-n2c(-c3ccccc3)c[n+]3c2CCc2ccccc2-3)c(C)c1`, for which the inhibition is 56.2% (active).

Take `CC(=O)Nc1ccc(NC(=O)CN(C)S(=O)(=O)c2ccc3ccccc3c2)cc1`: the inhibition is -3.2%.

As for `CCn1c(SCC(=O)N2CCc3ccccc3C2)nc2sc(C)c(C)c2c1=O`, the inhibition is 17.7%.

`CSc1ccccc1-c1nnc(-c2ccc(Cl)c(Cl)c2)o1`: the inhibition was -48.1%.

As for `COc1ccc(CCNC(=O)C2CCN(S(=O)(=O)c3ccc(-n4cnnn4)cc3)CC2)cc1OC`, the inhibition is 6%.

Take `Cc1ccc(C(=O)NNC(=O)CCN2C(=O)C3CCCCC3C2=O)cc1` (stereo not given): the inhibition is 11.6%.

On to `CCCSc1nnc(CSc2nc3ccccc3s2)n1-c1ccccc1`, for which the inhibition was 2.7%.

Regarding `CCn1cc(/C=C(\NC(=O)c2ccc(OC)cc2)C(=O)N2CCOCC2)c2ccccc21`, the inhibition was 11.3%.

Consider `CC(C)N=c1scc(-c2cccs2)n1/N=C/c1ccc(O)c(O)c1O`, for which the inhibition is -1.3%.

On to `O=c1cc(CSc2nnc(COc3ccc(Cl)cc3)o2)c2ccccc2[nH]1`, for which the inhibition is 17.3%.

For the compound `CC1(c2ccccc2)NC(=O)N(CC(=O)Nc2nnc(C3CC3)s2)C1=O` (stereo not given), the inhibition is -9.7%.

For the compound `CCCCCc1nc2sc3c(c2c(=O)n1NC(=O)c1ccc([N+](=O)[O-])cc1)CC(C)(C)OC3`, the inhibition was 5.3%.

With `C/C(=N/NC(=O)Cc1c(C)[nH][nH]c1=O)c1ccc(O)cc1`, the inhibition is -3%.

Regarding `COc1ccc(C(=O)N2CCC(n3nccc3NC(=O)C3CC3)CC2)c(OC)c1OC`, the inhibition was 12.7%.

As for `CCCCCCCCCc1nc2sc3c(c2c(=O)n1NC(=O)c1ccc([N+](=O)[O-])cc1)CC(C)(C)OC3`, the inhibition is 57% (active).

On to `CCn1cc([N+](=O)[O-])c(C(=O)Nc2nc(-c3ccc(C)c(C)c3)c(C)s2)n1`, for which the inhibition is 13%.

Regarding `O=[N+]([O-])c1cccc2ccc(/C=C/c3cccc(Br)c3)nc12`, the inhibition was -19%.

For the compound `CCOc1ccc(/C=C2\SC(=S)NC2=O)cc1OC`, the inhibition was -106%.

Turning to `N#Cc1c(-c2ccccc2)cc(-c2ccccc2)nc1SCc1nnc(-c2ccccc2)o1`, the inhibition is 15.7%.

Turning to `Cc1nnc(NC(=O)c2c(-c3ccccc3)noc2C)s1`, the inhibition is 4.4%.

Turning to `Cc1cc(C=C2C(=O)CCCC2=O)c(C)n1-c1ccccc1`, the inhibition was 1.8%.

As for `Fc1ccc2c(Cl)c(-c3nnc(-c4cccs4)o3)sc2c1`, the inhibition is -112%.

Turning to `O=C(NC1CCCCC1)C(c1ccc(F)cc1)N(Cc1cccs1)C(=O)CN1C(=O)c2ccccc2S1(=O)=O` (stereo not given), the inhibition was 13.4%.

`COc1ccc(C(CNc2ncnc3sc(C)c(C)c23)N(C)C)cc1` (stereo not given): the inhibition is 69.8% (active).

Take `CCCCN1C=CC(=C2N=c3cccc([N+](=O)[O-])c3=N2)C=C1`: the inhibition is 7.8%.

In the case of `Cc1nc2ccccc2c2oc(C(=O)NCc3ccc4c(c3)OCO4)cc12`, the inhibition is 45.9%.

With `CC(=O)C1=C(O)C(=O)N(c2nccs2)C1c1ccccc1` (stereo not given), the inhibition was -1.4%.

As to `Cc1c(/C=N/NC(=O)c2ccc(O)cc2)c2ccccn2c1C(=O)c1ccc(F)cc1`, the inhibition was 7%.

Regarding `CCCNC(=O)Cn1cnc2sc(C(=O)N3CCN(CCC)CC3)c(C)c2c1=O`, the inhibition was 24.6%.

`CC(C)(C)c1ccc(C(=O)Nc2ccc(CC(=O)O)cc2)o1`: the inhibition was 71.6% (active).

Turning to `COc1ccc(-n2c(C)cc(C3=NNC(=NC4CC4)SC3)c2C)cc1`, the inhibition was -16.5%.

In the case of `CCCCn1c(N)c(N(CC(C)C)C(=O)c2cccc(S(=O)(=O)N3CCCCCC3)c2)c(=O)[nH]c1=O`, the inhibition was 0.1%.

Regarding `COc1ccc(/C=N\Nc2ncc(F)c(N3CCOCC3)n2)cc1OC`, the inhibition was 3.5%.

For `O=C(CCl)Nc1ccccc1Sc1ccccc1`, the inhibition was -24.6%.

On to `CCCc1sc(N/N=C/c2ccccn2)nc1-c1ccc(Br)cc1`, for which the inhibition was -44.6%.

As to `Cc1cc(-c2ccc([N+](=O)[O-])cc2)nc2ccccc12`, the inhibition is -13.5%.

As for `O=C(NCCSCc1ccc(Cl)cc1)c1cccs1`, the inhibition was 6.3%.

As for `COc1ccc(-c2nc(C#N)c(N3CCN(c4cccc(Cl)c4)CC3)o2)cc1OC`, the inhibition was 0.1%.

Consider `CCCc1nnc(NC(=O)CCC(=O)N2CCN(Cc3ccc(F)cc3)CC2)s1`, for which the inhibition was -3.9%.

As for `CC(=O)c1c(O)ccc2c(-c3ccccc3)cc(=O)oc12`, the inhibition was 13%.

Take `COc1ccccc1N1CCN(C(=O)CSc2nnc3c4ccccc4n(CC(=O)O)c3n2)CC1`: the inhibition was 9.3%.

For `Cc1cc(C(=O)COC(=O)c2ccc(O)cc2)c(C)n1CC1CCCO1` (stereo not given), the inhibition was -113%.

Take `COc1ccc(NC(=O)COC(=O)C2CC(=O)N(c3ccc(OC(C)C)cc3)C2)cc1` (stereo not given): the inhibition is 6.7%.

For `CCc1c(C)sc(NC(=O)c2cc(-c3ccc(OC)c(OC)c3)on2)c1C#N`, the inhibition was 11.3%.

As for `O=C(N/N=C/c1ccc([N+](=O)[O-])cc1)c1cc2ccccc2o1`, the inhibition is 30.1%.

As for `Oc1ccc(N=Nc2ccc3c(c2)OCO3)c2ccccc12`, the inhibition is 81.2% (active).

For the compound `COc1ccc(C(C)(C)C)cc1S(=O)(=O)n1ccnc1C`, the inhibition was 9%.

For the compound `Cc1nn(-c2ccccc2Cl)c(Cl)c1/C=N/Nc1cccc(C(=O)O)c1`, the inhibition is -183%.

As to `Cc1cc(C(=O)CSc2nnc3ccccn23)c(C)n1-c1ccccc1`, the inhibition was 66.8% (active).

Regarding `Cc1ccccc1-n1cc(C(=O)c2cc(Cl)ccc2O)cc(C#N)c1=O`, the inhibition was 1.1%.

Regarding `CCOC(=O)N1CCC(N2CCN(Cc3ccc(C)o3)C(CCO)C2)CC1` (stereo not given), the inhibition is 2.4%.

Take `NS(=O)(=O)c1ccc(NC(=O)COC(=O)CCc2ccc(S(=O)(=O)N3CCOCC3)cc2)cc1`: the inhibition is -3%.

Turning to `CC1(C)CC(N2CCCC2)=CC(=[N+]2CCCCC2)C1`, the inhibition is 33.8%.

Turning to `Cc1sc2nc3c(C(=O)N4CCN(c5ccccn5)CC4)cccn3c(=O)c2c1C`, the inhibition is 3.3%.

On to `COC(=O)c1c(-c2ccccc2)csc1NC(=O)CSc1ncnc2sc(C)c(C)c12`, for which the inhibition was 34.6%.

Turning to `O=C(Cn1ncc2c3ccccc3n(Cc3ccc(F)cc3)c2c1=O)N1CCN(c2ncccn2)CC1`, the inhibition was 15.9%.

Take `Cc1cc(=O)n2nc(N3CCC(C(=O)N4CCN(c5ccccc5)CC4)CC3)sc2n1`: the inhibition was -8.2%.

As to `O=C(Nc1c(-c2ccccc2)nc2ccccn12)c1ccccc1`, the inhibition was 3.9%.

Regarding `Cc1nnsc1C(=O)NC1CCCc2c1cnn2-c1cc(F)cc(F)c1` (stereo not given), the inhibition was 21.9%.

In the case of `CN=c1scc(-c2ccccc2F)n1/N=C/c1ccc(O)c(O)c1O`, the inhibition is 18.1%.

In the case of `O=S(=O)(Nc1cccc(-c2cn3cccnc3n2)c1)c1ccccc1`, the inhibition was 4.2%.

Turning to `Cc1ccc2[nH]c(=O)c3cc(C(=O)N(C)c4ccccc4C)sc3c2c1`, the inhibition is 13.1%.

For the compound `O=C(O)/C=C/c1ccc(OCc2cccc(F)c2)cc1`, the inhibition was -4.9%.

Consider `Cc1cccc2cc(CN(Cc3ccco3)C(=O)Nc3cccc(C#N)c3)c(Cl)nc12`, for which the inhibition was 55.3% (active).

Take `O=C(NCCc1ccc(F)cc1)Nc1ccccc1`: the inhibition is -13.6%.

With `CCN(CC)C(=O)C1CCN(S(=O)(=O)c2ccc3c(c2)CCCN3C(=O)C2CCC2)CC1`, the inhibition was 23.6%.

For `Cc1cccc(NC(=O)COC(=O)C2C3CC4OC(=O)C2C4C3)c1C` (stereo not given), the inhibition is -27.4%.

For the compound `Cc1cc(=O)[nH]c(N/N=C/c2ccc(Cl)c([N+](=O)[O-])c2)n1`, the inhibition was -5.5%.

For the compound `Cc1[nH]c2ccc(C(=O)N3CCCCC3)cc2c1C`, the inhibition was -56%.

Turning to `COc1ccc(-c2ncccc2O)cc1`, the inhibition is -2.7%.

For `COc1ccc(Oc2nnc(-c3ccc(C)cc3)c3ccccc23)cc1`, the inhibition was 14.9%.

Consider `O=C(CCc1ccccc1Cl)Nc1cccc(S(=O)(=O)N2CCCC2)c1`, for which the inhibition is 4%.

Regarding `Cc1ccc(NC(=S)N2CCC(NC(=O)c3ccccc3)CC2)cc1`, the inhibition is 93% (active).

Regarding `CC(C)(C)C(=O)C[n+]1cccc(C(N)=O)c1`, the inhibition was 12.8%.

Take `CC(=O)N1CCN(c2ccc(NC(=O)c3ccc(C(C)(C)C)cc3)cc2)CC1`: the inhibition was 3.5%.

In the case of `Cc1ccc(COc2ccc(-c3nnco3)cc2)cc1`, the inhibition is -78.6%.

For the compound `COc1ccccc1C(C)NCC(=O)Nc1c(F)cccc1F` (stereo not given), the inhibition is 5.5%.

In the case of `O=C(Nc1cccc(S(=O)(=O)Nc2ccc(Cl)cc2)c1)c1ccc2c(c1)OCCO2`, the inhibition was 55.7% (active).

Turning to `CC(=O)CCSc1ncnc2sc(-c3ccccc3)cc12`, the inhibition was -124%.

`Cc1ccc(S(=O)(=O)Cc2ccc(C(=O)N3CCN(c4cccc(C)c4C)CC3)o2)cc1`: the inhibition is 13.8%.

Take `CCOC(=O)c1cccc(NC(=O)COC)c1`: the inhibition was 4.6%.

As for `Cc1ncc(CO)c(/C=N/NC(=O)c2ccc(Br)cc2)c1O`, the inhibition is 51.6% (active).

Turning to `COc1ccccc1C(=O)Nc1ccc(C(=O)O)cc1`, the inhibition was -1.4%.

On to `COC(=O)C(Cc1ccc(O)cc1)NC(=O)C(C)NC(=O)c1ccc(C(C)(C)C)cc1` (stereo not given), for which the inhibition is -9.1%.

As for `CC(C)Cn1c(=O)c(C(=O)Nc2cnccn2)c(O)c2ccccc21`, the inhibition is 16.2%.

For `CCOC(=O)c1c(C)[nH]c(C)c1C(=O)CSc1nc2ccccc2c(=O)n1-c1ccc(C)cc1`, the inhibition is -12.1%.

As usually defined, the inhibition is the drop in the measured response relative to a control, in per cent.
